{
  "source": "PubChem BioAssay (Tox21)",
  "note": "“And” between values parts separate entries of the source, which are not always exact repeats. Equal entries are not always repeated. Results filed as inconclusive are left out. The source holds several records for some structures; these can differ, active in one and inactive in another. The source made the active and inactive calls. Unless noted, the call rests on the fitted dose curve. On the % scale 0 is the no-effect control and ±100 the full control effect.",
  "data": [
    {"target": "Beta-2 adrenergic receptor (Homo sapiens) (UniProt P07550)", "sequence (P07550 whole entry, looked up)": "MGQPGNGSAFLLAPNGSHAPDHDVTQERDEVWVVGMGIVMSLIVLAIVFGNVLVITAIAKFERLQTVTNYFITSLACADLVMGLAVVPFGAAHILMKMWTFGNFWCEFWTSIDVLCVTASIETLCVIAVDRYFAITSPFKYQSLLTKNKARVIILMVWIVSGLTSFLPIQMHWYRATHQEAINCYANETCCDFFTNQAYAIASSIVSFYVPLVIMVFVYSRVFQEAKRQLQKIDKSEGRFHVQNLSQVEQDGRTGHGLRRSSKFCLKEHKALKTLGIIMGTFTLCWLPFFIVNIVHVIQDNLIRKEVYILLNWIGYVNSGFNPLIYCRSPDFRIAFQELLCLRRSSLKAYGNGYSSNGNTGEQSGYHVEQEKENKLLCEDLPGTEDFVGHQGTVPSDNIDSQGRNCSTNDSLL", "experiment": "Adrenergic beta2 receptor (ADRB2) small molecule agonists, cell-based qHTS assay (AID 1963593);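 further: CHO cells stably overexpressing human ADRB2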", "conditions": "CHO-ADRB2 cells, cAMP HTRF, 30 min; series mostly up to 92.4 µM; activation: at the top concentration", "method_in_brief": "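CHO cells stably over-expressing ADRB2 were plated overnight at 37C, then dosed with compounds plus a stimulation mix containing 100uM IBMX and 25uM Ro-20-1724 for 0.5hr at room temperature. cAMP was measured by HTRF competition, 1hr.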", "values": [
      {"smiles": "C=CC(=O)NC(C)C", "activation": "1.83% (inactive)"},
      {"smiles": "CN(C)C(=O)Oc1ccc[n+](C)c1", "activation": "0.777% [at 42.5 µM] (inactive)"},
      {"smiles": "O=c1[nH]c(=O)c2cn[nH]c2[nH]1", "activation": "18.8% (inactive)"},
      {"smiles": "CC(C)(Oc1ccc(CCNC(=O)c2ccc(Cl)cc2)cc1)C(=O)O", "activation": "1.99% [at 42.5 µM] (inactive)"}
    ]},
    {"target": "D(2) dopamine receptor (Homo sapiens) (UniProt P14416)", "sequence (P14416 whole entry, looked up)": "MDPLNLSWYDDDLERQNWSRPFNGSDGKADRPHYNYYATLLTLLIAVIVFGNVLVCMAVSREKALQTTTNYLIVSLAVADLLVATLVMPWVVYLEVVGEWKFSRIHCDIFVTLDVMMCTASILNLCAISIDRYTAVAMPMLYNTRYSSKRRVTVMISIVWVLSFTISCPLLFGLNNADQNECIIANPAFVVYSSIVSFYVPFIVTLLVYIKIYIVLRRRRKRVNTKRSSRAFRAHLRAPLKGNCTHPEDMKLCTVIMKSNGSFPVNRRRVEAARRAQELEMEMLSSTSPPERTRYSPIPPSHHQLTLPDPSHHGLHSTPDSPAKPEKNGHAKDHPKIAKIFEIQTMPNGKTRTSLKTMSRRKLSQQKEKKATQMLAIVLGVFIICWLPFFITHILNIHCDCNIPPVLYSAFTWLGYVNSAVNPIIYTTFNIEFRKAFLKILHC", "experiment": "Dopamine D2 receptor (DRD2) small molecule agonists, cell-based qHTS assay (AID 1963594); further: nearly all actives have a fitted effect of over 35% in size", "conditions": "HEK293-DRD2 cAMP HTRF, agonist mode, 30 min; series mostly up to 92.4 µM; activation: at the top concentration", "method_in_brief": "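HEK293 cells stably expressing DRD2 were cultured 24 h at 37 C, then given Ro20-1724 (0.1 mM final) and compounds for 10 min at room temperature. NKH477 (200nM) was then added for 30 min. cAMP was read by HTRF.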", "values": [
      {"smiles": "CCN(CC)c1ccc2c(C)cc(=O)oc2c1", "activation": "3.36% (inactive)"},
      {"smiles": "C/C=C/C(=O)C1=C(C)C=CCC1(C)C", "activation": "-1.18% (inactive)"},
      {"smiles": "CC(C)=CCC/C(C)=C/C#N", "activation": "2.06% (inactive)"},
      {"smiles": "C1CSCCS1", "activation": "0.143% (inactive)"},
      {"smiles": "CCCCCCCCS(=O)(=O)Cl", "activation": "0.64% (inactive)"},
      {"smiles": "O=C1CC2CC1C1CCCC21", "note": "(stereo not given)", "activation": "-0.876% (inactive)"},
      {"smiles": "NNc1nncc2ccccc12", "Potency": "inactive"},
      {"smiles": "Cc1ccc2oc(=O)ccc2c1", "Potency": "inactive"},
      {"smiles": "CC1(C)C(C=C(Cl)Cl)C1C(=O)OCc1cccc(Oc2ccccc2)c1", "note": "(stereo not given)", "Potency": "inactive"},
      {"smiles": "CCCCC(CC)COCC1CO1", "note": "(stereo not given)", "Potency": "inactive"},
      {"smiles": "CC(C)NCC(O)COc1cccc2ccccc12", "note": "(stereo not given)", "Potency": "inactive"},
      {"smiles": "CC(C)c1ccc(C=O)cc1", "activation": "-3.29% (inactive)"},
      {"smiles": "OCCC(F)(F)C(F)(F)C(F)(F)C(F)(F)C(F)(F)C(F)(F)F", "activation": "5.74% (inactive)"},
      {"smiles": "COCCCOc1ccnc(CS(=O)c2nc3ccccc3[nH]2)c1C", "note": "(stereo not given)", "Potency": "inactive"},
      {"smiles": "OC[C@H]1O[C@@H]2O[C@H]3[C@H](O)[C@@H](O)[C@@H](O[C@H]4[C@H](O)[C@@H](O)[C@@H](O[C@H]5[C@H](O)[C@@H](O)[C@@H](O[C@H]6[C@H](O)[C@@H](O)[C@@H](O[C@H]7[C@H](O)[C@@H](O)[C@@H](O[C@H]8[C@H](O)[C@@H](O)[C@@H](O[C@H]1[C@H](O)[C@H]2O)O[C@@H]8CO)O[C@@H]7CO)O[C@@H]6CO)O[C@@H]5CO)O[C@@H]4CO)O[C@@H]3CO", "Potency": "inactive"},
      {"smiles": "NC(=O)c1ccccc1Cl", "activation": "0.675% (inactive)"},
      {"smiles": "CC(=O)Nc1ncc([N+](=O)[O-])s1", "activation": "2.96% [at 42.5 µM] (inactive)"},
      {"smiles": "CC(C)(C)NC(N)=O", "activation": "-9.53% (inactive)"},
      {"smiles": "CC(=O)[C@H]1CC[C@H]2[C@@H]3CCC4=CC(=O)CC[C@]4(C)[C@H]3CC[C@]12C", "activation": "-0.394% (inactive)"},
      {"smiles": "NC(=O)CCCCC(N)=O", "activation": "1.07% (inactive)"},
      {"smiles": "CS(=O)(=O)O", "activation": "-1.68% (inactive)"},
      {"smiles": "CCCCCCCCOCCC#N", "activation": "0.346% (inactive)"},
      {"smiles": "O=C(O)c1ccccc1OP(=O)(O)O", "activation": "11.1% [at 42.5 µM] (inactive)"},
      {"smiles": "CCOC(=O)C(C)Oc1ccc(Oc2cnc3cc(Cl)ccc3n2)cc1", "note": "(stereo not given)", "Potency": "inactive"},
      {"smiles": "CCOC(=O)CN1CCCC1=O", "activation": "4.47% [at 42.5 µM] (inactive)"},
      {"smiles": "COS(C)(=O)=O", "Potency": "inactive"},
      {"smiles": "CC(=O)O[C@H]1C[C@@H]2CC[C@@]1(C)C2(C)C", "activation": "-0.714% (inactive)"},
      {"smiles": "BrC1CCC(Br)C(Br)CCC(Br)C(Br)CCC1Br", "note": "(stereo not given)", "Potency": "inactive"},
      {"smiles": "O=C(O)c1cc(=O)c2c(OCC(O)COc3cccc4oc(C(=O)O)cc(=O)c34)cccc2o1", "Potency": "inactive"},
      {"smiles": "CC(=O)CC(C)(C)C1CCCCC1", "activation": "-4.11% (inactive)"},
      {"smiles": "C=CC(=O)NC(C)C", "activation": "-2.15% (inactive)"},
      {"smiles": "O=S(=O)(O)c1cccc2ccccc12", "activation": "-6.4% (inactive)"},
      {"smiles": "CC(C)CCCCCCc1ccc(O)cc1", "Potency": "inactive"},
      {"smiles": "CN(C)C(=O)Oc1ccc[n+](C)c1", "activation": "-0.755% [at 42.5 µM] (inactive)"},
      {"smiles": "O=c1[nH]c(=O)c2cn[nH]c2[nH]1", "activation": "1.45% (inactive)"},
      {"smiles": "CN(CC1(C)CCCO1)S(=O)(=O)c1ccc(Cl)c(S(N)(=O)=O)c1", "note": "(stereo not given)", "activation": "-18.4% [at 42.5 µM] (inactive)"},
      {"smiles": "CC(C)(Oc1ccc(CCNC(=O)c2ccc(Cl)cc2)cc1)C(=O)O", "Potency": "inactive"}
    ]},
    {"target": "D(2) dopamine receptor (Homo sapiens) (UniProt P14416)", "experiment": "Dopamine D2 receptor (DRD2) small molecule antagonists, cell-based qHTS assay (AID 1963595; active means well fitted inhibition curve with a large enough effect in the signal ratio in the repeat runs, with a control signal flat; the % refers to the signal ratio; further: potency means the concentration at half of the fitted maximal effect)", "conditions": "HEK293-DRD2 cAMP HTRF antagonist mode; series mostly up to 92.4 µM; activity change, negative = inhibition: at the top concentration", "method_in_brief": "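In this cell-based antagonist screen, compounds act for 10 min at room temperature before a 30 min challenge with 12 nM quinpirole and 200 nM NKH477. cAMP is quantified by HTRF competition in DRD2-HEK293 cells containing 0.1 mM Ro20-1724.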", "values": [
      {"smiles": "CCN(CC)c1ccc2c(C)cc(=O)oc2c1", "Potency": "inactive"},
      {"smiles": "C/C=C/C(=O)C1=C(C)C=CCC1(C)C", "activity change, negative = inhibition": "-2.63% (inactive)"},
      {"smiles": "O=C1CC2CC1C1CCCC21", "note": "(stereo not given)", "activity change, negative = inhibition": "-9.21% (inactive)"},
      {"smiles": "NNc1nncc2ccccc12", "Potency": "inactive and 10.3 µM (active)"},
      {"smiles": "Cc1ccc2oc(=O)ccc2c1", "Potency": "inactive"},
      {"smiles": "CCC(=O)O[C@@H]1C[C@H]2CC[C@]1(C)C2(C)C", "activity change, negative = inhibition": "-10.1% (inactive)"},
      {"smiles": "OCc1ccccc1", "Potency": "inactive"},
      {"smiles": "CC1(C)C(C=C(Cl)Cl)C1C(=O)OCc1cccc(Oc2ccccc2)c1", "note": "(stereo not given)", "Potency": "inactive"},
      {"smiles": "CC(C)c1ccc(C=O)cc1", "activity change, negative = inhibition": "-0.165% (inactive)"},
      {"smiles": "OCCC(F)(F)C(F)(F)C(F)(F)C(F)(F)C(F)(F)C(F)(F)F", "activity change, negative = inhibition": "0.149% (inactive)"},
      {"smiles": "COCCCOc1ccnc(CS(=O)c2nc3ccccc3[nH]2)c1C", "note": "(stereo not given)", "activity change, negative = inhibition": "1.11% (inactive)"},
      {"smiles": "OC[C@H]1O[C@@H]2O[C@H]3[C@H](O)[C@@H](O)[C@@H](O[C@H]4[C@H](O)[C@@H](O)[C@@H](O[C@H]5[C@H](O)[C@@H](O)[C@@H](O[C@H]6[C@H](O)[C@@H](O)[C@@H](O[C@H]7[C@H](O)[C@@H](O)[C@@H](O[C@H]8[C@H](O)[C@@H](O)[C@@H](O[C@H]1[C@H](O)[C@H]2O)O[C@@H]8CO)O[C@@H]7CO)O[C@@H]6CO)O[C@@H]5CO)O[C@@H]4CO)O[C@@H]3CO", "Potency": "inactive"},
      {"smiles": "NC(=O)c1ccccc1Cl", "activity change, negative = inhibition": "-7.98% (inactive)"},
      {"smiles": "CC(=O)Nc1ncc([N+](=O)[O-])s1", "activity change, negative = inhibition": "-6.37% [at 42.5 µM] (inactive)"},
      {"smiles": "CC(C)(C)NC(N)=O", "activity change, negative = inhibition": "6.39% (inactive)"},
      {"smiles": "CC(=O)[C@H]1CC[C@H]2[C@@H]3CCC4=CC(=O)CC[C@]4(C)[C@H]3CC[C@]12C", "activity change, negative = inhibition": "-24.7% (inactive)"},
      {"smiles": "NC(=O)CCCCC(N)=O", "activity change, negative = inhibition": "3.69% (inactive)"},
      {"smiles": "CS(=O)(=O)O", "activity change, negative = inhibition": "8.28% (inactive)"},
      {"smiles": "CCCCCCCCOCCC#N", "activity change, negative = inhibition": "6.18% (inactive)"},
      {"smiles": "O=C(O)c1ccccc1OP(=O)(O)O", "activity change, negative = inhibition": "-2.89% [at 42.5 µM] (inactive)"},
      {"smiles": "CCOC(=O)C(C)Oc1ccc(Oc2cnc3cc(Cl)ccc3n2)cc1", "note": "(stereo not given)", "Potency": "inactive"},
      {"smiles": "CCOC(=O)CN1CCCC1=O", "activity change, negative = inhibition": "-2.77% [at 42.5 µM] (inactive)"},
      {"smiles": "COS(C)(=O)=O", "Potency": "inactive"},
      {"smiles": "CC(=O)O[C@H]1C[C@@H]2CC[C@@]1(C)C2(C)C", "activity change, negative = inhibition": "-13.2% (inactive)"},
      {"smiles": "BrC1CCC(Br)C(Br)CCC(Br)C(Br)CCC1Br", "note": "(stereo not given)", "Potency": "inactive"},
      {"smiles": "O=C(O)c1cc(=O)c2c(OCC(O)COc3cccc4oc(C(=O)O)cc(=O)c34)cccc2o1", "Potency": "inactive"},
      {"smiles": "CC(=O)CC(C)(C)C1CCCCC1", "activity change, negative = inhibition": "-17.6% (inactive)"},
      {"smiles": "O=S(=O)(O)c1cccc2ccccc12", "activity change, negative = inhibition": "0.15% (inactive)"},
      {"smiles": "O=c1[nH]c(=O)c2cn[nH]c2[nH]1", "activity change, negative = inhibition": "-1.68% (inactive)"}
    ]}
  ]
}
